Reference: PubChem BioAssay AID504941 (Broad Institute, 2011)
Hit rate of the full screen: of about 1,200 compounds, about 170 (14%) were called active. The rule behind the calls is not given here. Only a sample is shown. Potency and affinity values are given separately.

test: twin-arginine translocation blockade, bacterial reporter – cherry-pick, set 2, plate reader, dose response (AID 504941); conditions: E. coli Tat transport reporter; series mostly up to 38 µM; activity change, negative = inhibition: at the top concentration

Activity change, negative = inhibition, inactive:
C=CCOc1ccccc1CN1CCC(n2nccc2NC(=O)C2CC2)CC1 -53.1%
O=C(CSc1nccn1Cc1ccccc1)NC1CCCC1 1.77%
O=C(NNC(=S)Nc1cccc(Cl)c1)c1ccccc1OC(F)F 21.6%
COc1ccc(C2CC(=O)Nc3n[nH]c(-c4ccccc4)c32)cc1OC (centres undefined) 23.4%
CCc1ccc(N2CC(C(=O)N3CCN(c4ccccn4)CC3)CC2=O)cc1 (centres undefined) 23.1%
COc1ccc(-c2nnc(Nc3ccc(CC(N)=O)cc3)c3ccccc23)cc1 -7.23%
CCC(=O)NC(c1ccccc1Cl)c1c(O)ccc2ccccc12 (centres undefined) 0.404%
Cc1cc(C)n(CCCNC(=O)COc2ccc([N+](=O)[O-])cc2)n1 -36.6%
COc1ccccc1NS(=O)(=O)c1cc(NC(C)=O)ccc1N1CCCCC1 1.54%
CCn1c2ccc(C)cc2c2nnc(SCCN3CCOCC3)nc21 5%
COC(=O)c1ccc(NC(=O)N2CCC(O)(c3cccnc3)CC2)cc1 9.11%
Cc1ccc(/C=C2/C(=N)N3N=C(CC(=O)N4CCCC4)SC3=NC2=O)o1 15.6%
COC(=O)c1c(NC(=O)CCN2CCOCC2)sc2c1CCCC2 1.23%
COc1ccc(CCN=C(N)NS(=O)(=O)c2cccs2)cc1 -3.98%
COc1cccc(NC(=O)Nc2cnccn2)c1 -11.9%
COc1cc(SC)ccc1C(=O)OCC(=O)NC(=O)NC(C)C -25.9%
O=C(N/C(=C/c1cccc([N+](=O)[O-])c1)C(=O)N1CCOCC1)c1ccc(Br)cc1 14.1%
Cn1cccc1CNCC(O)c1ccccc1 (centres undefined) -0.896%
CC(Sc1nnc(-c2ccccc2F)n1C1CC1)C(=O)NCc1ccco1 (centres undefined) 20.6%
CC1CCN(c2ccc(C(=O)NCc3ccco3)cc2[N+](=O)[O-])CC1 24%
N#Cc1cccc(Nc2c3c(nc4ccccc24)CCCC3)c1 31%
O=S(=O)(c1cc(Cl)cc(Cl)c1O)N1CCC2(CC1)OCCO2 -7.76%
CCS(=O)(=O)c1ccc(NC(=O)c2ccccc2Cl)c(O)c1 -5.3%
CS(=O)(=O)c1ccc(Cl)c(NC(=O)COC(=O)CCc2c[nH]c3ccccc23)c1 -2.31%
Nc1ccn(CC(=O)N2CCN(c3ccccn3)CC2)c(=O)n1 8.72%
NC(=O)c1ncn([C@@H]2O[C@H](CNCc3cccn3-c3ccncc3)[C@@H](O)[C@H]2O)n1 5.2%
O=C(NCc1ccc2c(c1)OCO2)c1c(O)c2cccc3c2n(c1=O)CCC3 -10.3%
Cc1nc(NC(=O)c2ccco2)sc1-c1csc(Nc2ccc(Cl)cc2)n1 -28.1%
Cc1ccc(SCc2noc(C(=O)NC(C)C)c2C(=O)O)cc1C 22.1%
CCCCNC(=O)NNC(=O)c1ccc(F)cc1 3.97%
O=C(O)C1C(=O)NCC1c1ccccc1 (centres undefined) 5.39%
Cc1ccc(C(=O)N/C(=C\c2cn(S(=O)(=O)N(C)C)c3ccccc23)C(=O)NCCCN2CCOCC2)cc1 -3.49%
COc1ccc(Nc2nc(NCCO)nc(OC)n2)cc1 12.2%
CCOC(=O)CC(NC(=O)c1cccc2c1C(=O)N(Cc1cccnc1)C2)c1ccc(OCC)c(OC)c1 (centres undefined) 22.5%
OC1(c2ccccc2Cl)NN=C2CCCCCN21 (centres undefined) 2.37%
Cc1nc2ccccn2c1/C(O)=C1\C(=O)C(=O)N(CCN(C)C)C1c1ccco1 (centres undefined) -13.9%
COc1ccccc1N1C(=NC(=O)CCc2ccccc2)SC2CS(=O)(=O)CC21 (centres undefined) 1.05%
CCNc1c(NS(=O)(=O)c2ccc(OC)cc2)c(=O)oc2ccccc12 48%
COc1ccc(Cc2nnc(NS(=O)(=O)c3ccc(Cl)cc3)s2)cc1OC -17.9%
Oc1ccc(/C=N/Nc2ccccc2)cc1 6.32%
CC(=O)NS(=O)(=O)c1ccc(NC(=O)c2cc(-c3cccs3)nc3ccccc23)cc1 5.92%
CC(C)c1nnc(NC(=O)CCS(=O)(=O)Cc2ccccc2)s1 21.5%
O=C(Cn1ccc(C(F)(F)F)n1)Nc1ccc(S(=O)(=O)NCc2ccco2)cc1 11.5%
CCC(C)n1nccc1NC(=O)C(C)Cl (centres undefined) -9.12%
O=C(Nc1cccc(-c2nc3cccnc3s2)c1)C1c2ccccc2Oc2ccccc21 21.1%
Nc1cc(OC(=O)c2ccc(F)cc2)nn1S(=O)(=O)c1ccc(F)cc1 -2.53%
CC(C)(C)n1nnnc1C(c1cc2cc3c(cc2[nH]c1=O)OCCO3)N1CCSCC1 (centres undefined) 8.61%
Cc1cc(C(C#N)c2ccccc2F)n2ncnc2n1 (centres undefined) -3.6%
C=CCc1c(C)nc(C)nc1N/N=C/c1ccc(N(C)C)cc1 3.93%
COc1ccc(S(=O)(=O)N(C)c2ccc(C(=O)N3CCOCC3)cc2)cc1 -2.72%
CCCCOc1ccc(C2CC(=O)N(C)C2=O)cc1 (centres undefined) 15.5%
CC[C@H]1OC(=O)[C@H](C)[C@@H](O[C@H]2C[C@@](C)(OC)[C@@H](O)[C@H](C)O2)[C@H](C)[C@@H](O[C@@H]2O[C@H](C)C[C@H](N(C)C)[C@H]2O)[C@](C)(OC)C[C@@H](C)C(=O)[C@H](C)[C@@H](O)[C@]1(C)O 21.8%
NC(=O)c1ccccc1NC(=O)COc1ccc2c(c1)OCO2 -15.4%
CCCN(Cc1ccccc1)C(=S)Nc1ccc(SC(F)F)cc1 -28.4%
c1ccc2c(OCCCN3CCCCCC3)cccc2c1 11.3%
CC(C)(C)OC(=O)N[C@@H](Cc1ccccc1)[C@H](O)c1ccco1 -13%
C[C@H](NC(=O)c1nc[nH]c1C(=O)NCc1ccc(CNC(=O)OC(C)(C)C)cc1)c1ccccc1 -35%
Cc1ccccc1-c1nc(CN2CCC(C(=O)O)CC2)c(C)o1 -19.8%
CC(O/N=C/c1ccc(OC(F)F)cc1)C(=O)Nc1cccc(S(=O)(=O)N2CCOCC2)c1 (centres undefined) 10.4%
Fc1ccc(-n2c(-c3ccc4ccccc4n3)n[nH]c2=S)cc1Cl 28.2%
Nc1nc(CN2CCCCC2)cs1 18.1%
CCCn1c2c(c(=N)c3c1CCC3)CCCC2 8.27%
COc1ccc(C2OC(=O)CC2C(=O)NCc2ccc(F)cc2)cc1OC (centres undefined) 4.42%
Cc1ccc2oc3c(c(=O)c2c1)C(c1cccs1)N(CCCN(C)C)C3=O (centres undefined) -22.4%
CC(=O)N1CCN(c2cc3c(cc2F)c(=O)c(C(=O)O)cn3C2CC2)CC1 408%
CC(C)C[C@@H](CN1CCC[C@@H]1CN1C(=O)C(=O)NC[C@@H]1Cc1ccccc1)N1C[C@H](Cc2ccc(O)cc2)N(CC2CCCCC2)C(=O)C1=O -8.76%
CCCC(=O)c1c[nH]c(C(=O)N2CCOCC2)c1 -22.5%
CCC(=NCCc1ccc(OC)c(OC)c1)C1=C(O)CC(C)(C)CC1=O -14.1%
N#Cc1nc(-c2ccccc2Cl)oc1N1CCN(C(=O)c2ccco2)CC1 -6.45%
C1=C(CCNc2ncnc3c2cnn3-c2ccccc2)CCCC1 -9.98%
O=C(NNc1ncnc2c1cnn2-c1ccccc1)c1cccs1 2.73%
COc1cccc(C(=O)N(CN2CCCC2=O)c2cccc(Cl)c2)c1OC 2.99%
O=C(Nc1ccc(Cl)c(C(F)(F)F)c1)NC1CC2CCCC(C1)N2C1CC1 (centres undefined) 16.9%
CCOc1ncccc1C(=O)N(CC)CC(=O)Nc1ccc(NC(C)=O)cc1 9.92%
CCCCN(C)CCn1c(=S)[nH]c2ncccc2c1=O -6.89%
CN(C(=O)COC(=O)c1cccc(S(=O)(=O)N2CCOCC2)c1)C1CCS(=O)(=O)C1 (centres undefined) 6.11%
CC(C)C(C(=O)NC1CCCC1)N(CC1CCCO1)C(=O)CNS(=O)(=O)c1ccccc1 (centres undefined) -0.216%
CCOc1nc(Nc2ccc(OC)c(Cl)c2)nc(OCC)n1 -7.13%
Cc1ccc(C)c(N2CCN(c3ccc4cc(S(=O)(=O)N5CCCCC5)ccc4n3)CC2)c1 10.4%
O=C(CCCc1nc2ccccc2s1)NC1CCOC1=O (centres undefined) -11.4%
Clc1ccccc1-c1ccc2ncnc(NCc3cccnc3)c2c1 7.13%
Cc1ccc(S(=O)(=O)Nc2ccnc(-c3cccnc3)n2)cc1 9.87%
CC1CC(OC(=O)C(O)c2ccccc2)CC(C)(C)N1C (centres undefined) -5.37%
CC1CCN(C(=O)c2ccc(S(=O)(=O)N3CCCC3)cc2)CC1 10.2%
CC1CCN(CC[C@H]2CCCN2S(=O)(=O)c2cccc(O)c2)CC1 8.51%
COc1ccc(/C=C/C(=O)OCc2cc(=O)n3c(n2)sc2ccccc23)cc1 -12%
CCN1CCN(C(=O)C(NS(=O)(=O)c2ccc3nc(C)sc3c2)C(C)C)CC1 (centres undefined) -20.5%
O=C(CCNC(=O)c1ccc([N+](=O)[O-])cc1)Nc1cccc(S(=O)(=O)N2CCCCCC2)c1 -10.6%
O=C(NCCc1ccccc1)c1ccc2c(c1)OCCCO2 -10.6%
O=C(CN1CCN(c2ccc(O)cc2)CC1)Nc1ccc2c(c1)OCCO2 21.3%
Cc1cc(Cl)c(S(=O)(=O)NC(C(=O)O)C(C)C)cc1OCC(=O)NC1CCCCC1 (centres undefined) -0.619%
C[C@@H]1CN(c2c(F)c(F)c3c(=O)c(C(=O)O)cn(C4CC4)c3c2F)C[C@H](C)N1 303%
Nc1nc(=O)n(C2CC(O)C(CO)O2)cc1F (centres undefined) 181%
CCNC(=S)NCCN1CCOCC1 7.35%
O=C(Nc1ccc2c(c1)OCCO2)c1ccc(Cl)c(S(=O)(=O)N2CCCCC2)c1 6.22%
CCCc1cc(=O)[nH]c2nnc(SCC(=O)Nc3ccc4c(c3)OCCO4)n12 1.25%
C=CCN(CC=C)S(=O)(=O)c1ccc(NC(=S)NC(=O)C2CC2)cc1 -41.6%
COc1ccc(-c2cc(C(=O)Oc3ccc([N+](=O)[O-])cc3)c3ccccc3n2)cc1 30.5%
COc1ccc(-c2cc(C)no2)cc1S(=O)(=O)NCCCN1CCCCCC1 9.9%
CCOc1ccc2[nH]c(C)c(CN3CCCCC3)c(=O)c2c1 17.6%
Cc1cc(-n2c(C)cc(C(=O)COc3cccnc3[N+](=O)[O-])c2C)no1 0.514%
O=C(N1CCCC1)C12CC3CC(C1)CC(C(=O)N1CCCC1)(C3)C2 4.29%
C/C(=N\NC(=O)c1cccc(O)c1)c1cccc(NC(=O)c2ccc(F)cc2)c1 7.5%
COc1cc(C(=O)NCCOC(=O)c2cccc(N(C)C)c2)cc(OC)c1OC -12.9%
